This note sets out measurements from paper PMC7862700, “An all-to-all approach to the identification of sequence-specific readers for epigenetic DNA modifications on cytosine”.

HSF1, sequence (Q00613 whole entry): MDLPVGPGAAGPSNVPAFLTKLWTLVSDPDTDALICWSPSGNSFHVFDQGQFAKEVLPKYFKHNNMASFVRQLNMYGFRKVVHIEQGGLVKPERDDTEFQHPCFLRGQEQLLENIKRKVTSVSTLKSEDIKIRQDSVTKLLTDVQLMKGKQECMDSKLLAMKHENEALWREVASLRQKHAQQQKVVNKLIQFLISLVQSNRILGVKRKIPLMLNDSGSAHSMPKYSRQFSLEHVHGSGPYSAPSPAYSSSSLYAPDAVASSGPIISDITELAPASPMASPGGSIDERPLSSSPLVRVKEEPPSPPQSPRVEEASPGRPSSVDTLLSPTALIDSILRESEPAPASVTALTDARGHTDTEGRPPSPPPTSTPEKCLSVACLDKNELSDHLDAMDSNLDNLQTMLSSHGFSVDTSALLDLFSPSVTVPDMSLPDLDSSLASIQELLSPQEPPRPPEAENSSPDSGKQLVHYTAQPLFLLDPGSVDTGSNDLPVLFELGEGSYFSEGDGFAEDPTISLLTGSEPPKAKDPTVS
ETV5, sequence (P41161 whole entry): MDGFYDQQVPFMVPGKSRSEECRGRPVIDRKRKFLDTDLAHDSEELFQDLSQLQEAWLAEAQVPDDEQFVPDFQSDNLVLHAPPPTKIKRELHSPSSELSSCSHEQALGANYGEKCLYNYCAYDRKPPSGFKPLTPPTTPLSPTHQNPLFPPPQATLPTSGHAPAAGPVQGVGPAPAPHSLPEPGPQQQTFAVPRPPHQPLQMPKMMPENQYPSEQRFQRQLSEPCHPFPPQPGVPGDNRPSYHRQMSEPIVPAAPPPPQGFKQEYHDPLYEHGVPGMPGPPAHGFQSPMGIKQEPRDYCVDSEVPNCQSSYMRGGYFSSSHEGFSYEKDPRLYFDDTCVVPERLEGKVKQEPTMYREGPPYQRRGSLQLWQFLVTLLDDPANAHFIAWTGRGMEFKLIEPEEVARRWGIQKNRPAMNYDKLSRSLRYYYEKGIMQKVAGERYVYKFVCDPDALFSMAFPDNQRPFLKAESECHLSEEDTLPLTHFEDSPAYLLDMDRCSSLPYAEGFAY

The target of one assay is T1, FEV (Homo sapiens, UniProt Q99581 1-238).
T1 sequence: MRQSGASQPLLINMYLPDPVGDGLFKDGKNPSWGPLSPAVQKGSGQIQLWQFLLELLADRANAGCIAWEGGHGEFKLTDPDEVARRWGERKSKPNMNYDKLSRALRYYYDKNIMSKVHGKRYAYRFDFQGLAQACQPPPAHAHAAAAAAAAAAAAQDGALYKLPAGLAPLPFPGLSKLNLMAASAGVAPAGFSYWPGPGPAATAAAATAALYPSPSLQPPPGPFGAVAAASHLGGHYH
Description: DAPPL (digital affinity profiling via proximity ligation, sequencing); 10 mM Tris-HCl pH 7.5, 50 mM NaCl, 1 mM DTT, 4% glycerol, room temperature, 30 min; GST-TFs on glutathione beads, 16-mer random dsDNA library, 0.1% formaldehyde crosslink after washing; high values mean tight binding. Particulars: protein: recombinant; tags: N-terminal GST; dsDNA, one strand shown. In a few lines:
(§1)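 Each value of binding signal is a hexamer's read frequency for a factor divided by the same hexamer's frequency in the tag-only sample. Barcoded, bead-captured GST fusions of human transcription factors made in yeast were pooled with that sample and incubated with 200 nmole of a random double-stranded 16-mer DNA library in Tris/NaCl/DTT/glycerol buffer at room temperature for 30 min. Washing, 0.1% formaldehyde crosslinking, proximity ligation, PCR and Illumina NextSeq500 sequencing followed.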
With TACCAT, the binding signal was 1.14 fold enrichment (6-mer frequency, TF over GST control).
In the case of GTTCCT, the binding signal is 1.75 fold enrichment (6-mer frequency, TF over GST control).
With CCGCCT, the binding signal is 1.43 fold enrichment (6-mer frequency, TF over GST control).
For AAATTG, the binding signal is 1.22 fold enrichment (6-mer frequency, TF over GST control).
As for AAAAAG, the binding signal was 1.2 fold enrichment (6-mer frequency, TF over GST control).
In the case of TATTTT, the binding signal was 1.23 fold enrichment (6-mer frequency, TF over GST control).
Regarding CTTCGT, the binding signal is 1.33 fold enrichment (6-mer frequency, TF over GST control).
Still for that read-out and setting: the same measure for GTTATT: 1.08 fold enrichment (6-mer frequency, TF over GST control); for CCTGCT: 1.67 fold enrichment (6-mer frequency, TF over GST control).
For the sequence CTAGCA, the binding signal is 1.27 fold enrichment (6-mer frequency, TF over GST control).
In the case of ATGACC, the binding signal is 1.63 fold enrichment (6-mer frequency, TF over GST control).
CTTCCG: the binding signal is 10.5 fold enrichment (6-mer frequency, TF over GST control).
With AATGAC, the binding signal was 1.47 fold enrichment (6-mer frequency, TF over GST control).
With ACCGAT, the binding signal was 1.06 fold enrichment (6-mer frequency, TF over GST control).
As to ATACGA, the binding signal was 1.16 fold enrichment (6-mer frequency, TF over GST control).
As for TCTCGA, the binding signal is 1.23 fold enrichment (6-mer frequency, TF over GST control).
Consider TGACCG, for which the binding signal was 1.66 fold enrichment (6-mer frequency, TF over GST control).
On the same count and under the same terms, the result for TCTGCA reads 1.43 fold enrichment (6-mer frequency, TF over GST control).
On the same count and under the same terms, the same measure for TACGAC: 1.28 fold enrichment (6-mer frequency, TF over GST control); for TAAGTA: 1.16 fold enrichment (6-mer frequency, TF over GST control).
In the case of GTTCTC, the binding signal was 1.32 fold enrichment (6-mer frequency, TF over GST control).
TTTTAA: the binding signal was 1.26 fold enrichment (6-mer frequency, TF over GST control).
On to ATGCTT, for which the binding signal is 1.2 fold enrichment (6-mer frequency, TF over GST control).
As for ATCCTG, the binding signal is 1.46 fold enrichment (6-mer frequency, TF over GST control).
The same measure, in the same setting: the result for ACACTT reads 1.68 fold enrichment (6-mer frequency, TF over GST control).
With ATTCTC, the binding signal was 1.32 fold enrichment (6-mer frequency, TF over GST control).
For TCTTTG, the binding signal is 1.09 fold enrichment (6-mer frequency, TF over GST control).
CAATTC: the binding signal was 1.24 fold enrichment (6-mer frequency, TF over GST control).
On to TAATTT, for which the binding signal was 1.35 fold enrichment (6-mer frequency, TF over GST control).
Consider ACTGAT, for which the binding signal is 1.19 fold enrichment (6-mer frequency, TF over GST control).
TTTTTG: the binding signal was 1.33 fold enrichment (6-mer frequency, TF over GST control).
On the same count and under the same terms, the same measure for TTTTCG: 1.23 fold enrichment (6-mer frequency, TF over GST control); for TCGACT: 1.42 fold enrichment (6-mer frequency, TF over GST control).
On to TTATGT, for which the binding signal is 1.15 fold enrichment (6-mer frequency, TF over GST control).
Consider TTATCT, for which the binding signal was 1.24 fold enrichment (6-mer frequency, TF over GST control).
For CCGTTC, the binding signal was 1.48 fold enrichment (6-mer frequency, TF over GST control).
AAACTA: the binding signal is 1.29 fold enrichment (6-mer frequency, TF over GST control).
As for TACATG, the binding signal is 1.12 fold enrichment (6-mer frequency, TF over GST control).
Turning to GTTGCT, the binding signal was 1.18 fold enrichment (6-mer frequency, TF over GST control).

A further assay deals with ETV5 (Homo sapiens, UniProt P41161 1-510). The description is as above. Particulars: protein: recombinant; tags: N-terminal GST; dsDNA, one strand shown. The essentials:
as §1
As for TACCAT, the binding signal was 1.13 fold enrichment (6-mer frequency, TF over GST control).
GTTCCT: the binding signal is 1.91 fold enrichment (6-mer frequency, TF over GST control).
CCGCCT: the binding signal was 1.6 fold enrichment (6-mer frequency, TF over GST control).
On the same count and under the same terms, the result for AAATTG reads 1.26 fold enrichment (6-mer frequency, TF over GST control); that for AAAAAG, 1.3 fold enrichment (6-mer frequency, TF over GST control); that for TATTTT, 1.39 fold enrichment (6-mer frequency, TF over GST control).
On the same count and under the same terms, the result for CTTCGT reads 1.33 fold enrichment (6-mer frequency, TF over GST control).
Turning to GTTATT, the binding signal was 1.26 fold enrichment (6-mer frequency, TF over GST control).
As to CCTGCT, the binding signal was 1.64 fold enrichment (6-mer frequency, TF over GST control).
Turning to CTAGCA, the binding signal was 1.25 fold enrichment (6-mer frequency, TF over GST control).
For ATGACC, the binding signal was 1.54 fold enrichment (6-mer frequency, TF over GST control).
Same read-out and setting: the same measure for CTTCCG: 8.45 fold enrichment (6-mer frequency, TF over GST control); for AATGAC: 1.35 fold enrichment (6-mer frequency, TF over GST control).
As to ACCGAT, the binding signal was 1.08 fold enrichment (6-mer frequency, TF over GST control).
For the sequence ATACGA, the binding signal was 1.17 fold enrichment (6-mer frequency, TF over GST control).
For TCTCGA, the binding signal is 1.4 fold enrichment (6-mer frequency, TF over GST control).
Consider TGACCG, for which the binding signal is 1.33 fold enrichment (6-mer frequency, TF over GST control).
Still for that read-out and setting: the same measure for TCTGCA: 1.36 fold enrichment (6-mer frequency, TF over GST control); for TACGAC: 1.18 fold enrichment (6-mer frequency, TF over GST control); for TAAGTA: 1.18 fold enrichment (6-mer frequency, TF over GST control).
Turning to GTTCTC, the binding signal was 1.32 fold enrichment (6-mer frequency, TF over GST control).
On the same count and under the same terms, the same measure for TTTTAA: 1.24 fold enrichment (6-mer frequency, TF over GST control); for ATGCTT: 1.29 fold enrichment (6-mer frequency, TF over GST control); for ATCCTG: 1.71 fold enrichment (6-mer frequency, TF over GST control).
ACACTT: the binding signal is 1.67 fold enrichment (6-mer frequency, TF over GST control).
On to ATTCTC, for which the binding signal was 1.31 fold enrichment (6-mer frequency, TF over GST control).
For TCTTTG, the binding signal was 1.16 fold enrichment (6-mer frequency, TF over GST control).
For CAATTC, the binding signal is 1.37 fold enrichment (6-mer frequency, TF over GST control).
As to TAATTT, the binding signal is 1.46 fold enrichment (6-mer frequency, TF over GST control).
Regarding ACTGAT, the binding signal is 1.21 fold enrichment (6-mer frequency, TF over GST control).
Still for that read-out and setting: the same measure for TTTTTG: 1.42 fold enrichment (6-mer frequency, TF over GST control).
For the sequence TTTTCG, the binding signal is 1.27 fold enrichment (6-mer frequency, TF over GST control).
In the case of TCGACT, the binding signal is 1.35 fold enrichment (6-mer frequency, TF over GST control).
Turning to TTATGT, the binding signal was 1.38 fold enrichment (6-mer frequency, TF over GST control).
Take TTATCT: the binding signal was 1.27 fold enrichment (6-mer frequency, TF over GST control).
Same read-out and setting: the result for CCGTTC reads 1.43 fold enrichment (6-mer frequency, TF over GST control).
Turning to AAACTA, the binding signal is 1.3 fold enrichment (6-mer frequency, TF over GST control).
Take TACATG: the binding signal was 1.26 fold enrichment (6-mer frequency, TF over GST control).
In the case of GTTGCT, the binding signal was 1.28 fold enrichment (6-mer frequency, TF over GST control).

Another assay has as its target HSF1 (Homo sapiens, UniProt Q00613 1-529). Described as above. Particulars: protein: recombinant; tags: N-terminal GST; chain copies: 3; dsDNA, one strand shown. In a few lines: as §1
Regarding TACCAT, the binding signal was 1.14 fold enrichment (6-mer frequency, TF over GST control).
GTTCCT: the binding signal is 1.43 fold enrichment (6-mer frequency, TF over GST control).
Turning to CCGCCT, the binding signal is 1.08 fold enrichment (6-mer frequency, TF over GST control).
As for AAATTG, the binding signal is 1.16 fold enrichment (6-mer frequency, TF over GST control).
As to AAAAAG, the binding signal is 1.34 fold enrichment (6-mer frequency, TF over GST control).
For the sequence TATTTT, the binding signal was 1.5 fold enrichment (6-mer frequency, TF over GST control).
On to CTTCGT, for which the binding signal was 1.31 fold enrichment (6-mer frequency, TF over GST control).
On the same count and under the same terms, the same measure for GTTATT: 1.19 fold enrichment (6-mer frequency, TF over GST control).
CCTGCT: the binding signal is 1.34 fold enrichment (6-mer frequency, TF over GST control).
In the case of CTAGCA, the binding signal was 2.11 fold enrichment (6-mer frequency, TF over GST control).
Consider ATGACC, for which the binding signal is 1.42 fold enrichment (6-mer frequency, TF over GST control).
With CTTCCG, the binding signal was 1.57 fold enrichment (6-mer frequency, TF over GST control).
AATGAC: the binding signal was 1.22 fold enrichment (6-mer frequency, TF over GST control).
As to ACCGAT, the binding signal is 1.14 fold enrichment (6-mer frequency, TF over GST control).
In the case of ATACGA, the binding signal was 1.22 fold enrichment (6-mer frequency, TF over GST control).
On the same count and under the same terms, the same measure for TCTCGA: 5.05 fold enrichment (6-mer frequency, TF over GST control); for TGACCG: 1.17 fold enrichment (6-mer frequency, TF over GST control).
TCTGCA: the binding signal is 1.26 fold enrichment (6-mer frequency, TF over GST control).
The same measure, in the same setting: the result for TACGAC reads 1.14 fold enrichment (6-mer frequency, TF over GST control).
With TAAGTA, the binding signal was 1.76 fold enrichment (6-mer frequency, TF over GST control).
In the case of GTTCTC, the binding signal is 2.29 fold enrichment (6-mer frequency, TF over GST control).
With TTTTAA, the binding signal was 1.59 fold enrichment (6-mer frequency, TF over GST control).
Regarding ATGCTT, the binding signal is 1.23 fold enrichment (6-mer frequency, TF over GST control).
Take ATCCTG: the binding signal was 1.33 fold enrichment (6-mer frequency, TF over GST control).
With ACACTT, the binding signal was 1.11 fold enrichment (6-mer frequency, TF over GST control).
Take ATTCTC: the binding signal is 2.42 fold enrichment (6-mer frequency, TF over GST control).
Same read-out and setting: the result for TCTTTG reads 1.24 fold enrichment (6-mer frequency, TF over GST control); that for CAATTC, 1.19 fold enrichment (6-mer frequency, TF over GST control).
On the same count and under the same terms, the same measure for TAATTT: 1.64 fold enrichment (6-mer frequency, TF over GST control); for ACTGAT: 1.22 fold enrichment (6-mer frequency, TF over GST control).
Turning to TTTTTG, the binding signal was 1.24 fold enrichment (6-mer frequency, TF over GST control).
Take TTTTCG: the binding signal was 1.53 fold enrichment (6-mer frequency, TF over GST control).
Turning to TCGACT, the binding signal is 1.57 fold enrichment (6-mer frequency, TF over GST control).
With TTATGT, the binding signal was 1.63 fold enrichment (6-mer frequency, TF over GST control).
Still for that read-out and setting: the same measure for TTATCT: 2.24 fold enrichment (6-mer frequency, TF over GST control); for CCGTTC: 1.18 fold enrichment (6-mer frequency, TF over GST control); for AAACTA: 1.31 fold enrichment (6-mer frequency, TF over GST control).
As for TACATG, the binding signal is 1.08 fold enrichment (6-mer frequency, TF over GST control).
With GTTGCT, the binding signal was 1.09 fold enrichment (6-mer frequency, TF over GST control).
